Screen size: about 69,000 compounds; about 8,600 (12%) showed an effect of 50% or more. The full list was thinned out, with strong results kept by preference.
Each compound was assayed on Plasmodium berghei (assay: Screen against P. berghei liver stage (PbLuc), transformed with Luciferase, at 10uM). Conditions: tested at 10 uM.
Format: functional, HepG2
CC(C)c1nccn1C1CCCN(C(=O)c2nccnc2N)C1 (stereo unspecified) showed an INHIBITION of 41.5%.
In the case of Cn1cccc1C(=O)N1CCC2(CC1)CN(c1ccccc1)C(=O)CO2, the INHIBITION is reported as 33.4%.
In the case of COCC1CC2(CCN(Cc3ccoc3)CC2)CN1C(C)C (stereo unspecified), the INHIBITION is reported as -1.26%.
O=C1NC2(CCCCC2)c2nnnn2-c2ccc(Br)cc21 gave an INHIBITION of 42.4%.
In the case of Cc1c(OCC(=O)NCc2ccccc2)c(=O)ccn1C, the INHIBITION is reported as 57.3%.
In the case of CN(C)C(=O)CN1C[C@H]2CC[C@@H](C1)N(Cc1c(F)cccc1Cl)C2, the INHIBITION is reported as 29.8%.
Compound FC(F)(F)CCc1ccnc(N2CCN(Cc3ccccn3)CC2)n1 has an INHIBITION of 25.5%.
In the case of CNC(=O)[C@@H]1C[C@@H](NC(=O)Cc2cccs2)CN1C1CCOCC1, the INHIBITION is reported as 23.5%.
Work on O=C([C@H]1C[C@H]2OCC[C@H]2N(Cc2ccc(F)cc2)C1)N1CCCCO1 yielded an INHIBITION of 38.1%.
CC(C)c1nnc(NC(=O)CCc2cc(F)ccc2F)[nH]1 was tested, and the INHIBITION was 53.3%.
Compound CS(=O)(=O)Cc1noc(CN2CCN(c3ccccc3Cl)CC2)n1 has an INHIBITION of 45.7%.
Cc1ccc(NC(=O)c2nc3c(s2)CCCN3C(=O)C2CC2)cn1 showed an INHIBITION of -0.804%.
Work on COc1ccc(-n2nnc(C(N)=O)n2)cc1 yielded an INHIBITION of -8.07%.
O=C(NCCc1ccn(-c2ccccc2)n1)N1CCSCC1 was tested, and the INHIBITION was 62.9%.
Compound CCc1nccn1CC(=O)Nc1cccc(N2CCCC2)c1 has an INHIBITION of 74.55%.
Cc1ccc2nc(CN3CCN(C4CCCCC4)C(=O)C3)cc(O)c2c1 showed an INHIBITION of -46.2%.
CCN(CC)C(CNCc1ccc(O)cc1)c1ccco1 (stereo unspecified) showed an INHIBITION of 77.8%.
In the case of CN1CCN(C(=O)c2ccccc2)CC(Cc2cc(N(C)C)ncn2)C1 (stereo unspecified), the INHIBITION is reported as 21.1%.
O=C(COCCOc1ccccc1)NC1CCN(c2ccccn2)CC1 showed an INHIBITION of -10.7%.
O=C(c1cccc(F)c1)N1CCCC1c1ncc2c(n1)CCNC2 (stereo unspecified) showed an INHIBITION of 36.7%.
For Cc1cc(C(=O)NCCN2CCCCC2C)nn1C(C)(C)C (stereo unspecified), the INHIBITION was 52.7%.
Compound CN(C)CCOCc1nnc2n1CCN(Cc1ccc(F)cc1)CC2 has an INHIBITION of 69.8%.
For Cc1csc(C2(NC(=O)NCCN3CCOCC3)CCC2)n1, the INHIBITION was 47.4%.
In the case of Cn1cc(S(=O)(=O)N2CCCC2Cn2ccnc2)cc1C(N)=O (stereo unspecified), the INHIBITION is reported as 39.9%.
In the case of CCn1cc(CN2C[C@@H]3CC[C@H]2CN(C(=O)C2CCC2)C3)cn1, the INHIBITION is reported as 4.15%.
In the case of CN(C)C(=O)C1CCCN1CCCNC(=O)c1cccc2[nH]ncc12 (stereo unspecified), the INHIBITION is reported as 23.2%.
Cc1nc(C2CCN(C(=O)CO)CC2)cc(N2CCOCC2)n1 was tested, and the INHIBITION was 36.8%.
Work on COc1cc(/C=C/c2ncc(C(=O)O)s2)cc(Cl)c1O yielded an INHIBITION of -20.9%.
Cc1nn(C)c(C)c1CN1CCN(CC2(O)CCCN(C)C2)CC1 (stereo unspecified) showed an INHIBITION of 20.9%.
With COCCN1CCc2cc(C(=O)N(C)C)c(NCC3CC3)nc2CC1 the INHIBITION was -27.9%.
COCCN1CCC(CNC(=O)C2(c3cccc(C)c3)CC2)C1 (stereo unspecified) gave an INHIBITION of 11.4%.
In the case of CN(C)CC(C)(C)Cn1cnc(-c2ccccc2)c1-c1cccc(O)c1, the INHIBITION is reported as -39.3%.
Work on CC(C)c1nc(CN(C)C(=O)CCc2ccc3c(c2)OCO3)cs1 yielded an INHIBITION of 19.4%.
In the case of Cc1cc(CN(CCO)c2ccc(Br)cc2)on1, the INHIBITION is reported as 13.8%.
Compound O=C1CC[C@H]2[C@H](CCN2C(=O)C2CCOCC2)N1Cc1ccncc1 has an INHIBITION of 7.11%.
CC(C)(C)NC(=O)CN1CCCNCC1 gave an INHIBITION of 74.9%.
In the case of CN(C)c1cccc(C2CCN(c3ncccn3)CC2)n1, the INHIBITION is reported as 48%.
In the case of Cc1nc(CN2C(=O)CC[C@@H]3[C@H]2CCN3C2CCOC2)cs1 (stereo partly specified), the INHIBITION is reported as -54.9%.
With N#CC1(NC(=O)COC(=O)Cc2cc(Cl)c3c(c2)OCCO3)CCCC1 the INHIBITION was 38.9%.
With Cc1ccc(CN2CCn3cc(CN4CCN(C)CC4)nc3C2)cc1 the INHIBITION was 72.9%.
Work on CCOCC(=O)N1CCC2(CC1)COC(COCc1ccccn1)C2 (stereo unspecified) yielded an INHIBITION of -13%.
In the case of NCC(c1ccc(Cl)cc1)N1CCc2sccc2C1 (stereo unspecified), the INHIBITION is reported as 71.2%.
For Cn1cc(C2CC(=O)NC23CCN(C(=O)NC2CC2)CC3)cn1 (stereo unspecified), the INHIBITION was 62.9%.
Work on Cc1ccc(-n2cc(S(=O)(=O)Nc3cccc(C(=O)O)c3C)cn2)cc1 yielded an INHIBITION of 68%.
Compound Cc1nc(C2CCN(C[C@H](C)CO)CC2)cc(N2CCOCC2)n1 has an INHIBITION of 60.3%.
With Cc1nc(C)n(CC2CCCN2CC(=O)NC2CCOCC2)n1 (stereo unspecified) the INHIBITION was 38.5%.
In the case of CN(Cc1nc(Cc2ccccc2F)no1)CC1Cc2ccccc2O1 (stereo unspecified), the INHIBITION is reported as 52%.
For CCC(=O)N1CCC(c2nc(C)c3c(n2)N(C)CCC3)CC1, the INHIBITION was 34.1%.
Compound CC(C)(C)CC(=O)NS(=O)(=O)c1ccc(C#N)cc1C(F)(F)F has an INHIBITION of 19.2%.
Work on COc1cccc(N2CCN(C(C(=O)O)c3ccc(OC)nc3)CC2)c1 (stereo unspecified) yielded an INHIBITION of 65.7%.
CC(C)N1CCC(CC(=O)N(C)CC(=O)c2ccc(O)cc2)CC1 was tested, and the INHIBITION was 1.98%.
With Cc1nc(COC(=O)c2cccnc2C)no1 the INHIBITION was 32%.
CN(CC(=O)NS(=O)(=O)c1cccs1)Cc1ccccc1 gave an INHIBITION of 32%.
In the case of NC(=O)c1ccnc(N2CCCC(CO)(Cc3ccc(F)cc3)C2)c1 (stereo unspecified), the INHIBITION is reported as 43.5%.
CCN(C)S(=O)(=O)NC(C)c1cnc(N(C)C2CCCCC2)nc1C (stereo unspecified) was tested, and the INHIBITION was 63.1%.
For O=C(CN1CC(c2nc(C3CC3)no2)C1)NCC1CCCO1 (stereo unspecified), the INHIBITION was 48%.
In the case of O=C(c1cc(Cn2ccc3ccccc32)[nH]n1)N1CCOCC1, the INHIBITION is reported as 16.2%.
CC1CCN(C(=O)CN(Cc2ccco2)C2CC2)CC1 gave an INHIBITION of 37%.
In the case of Cc1ccsc1-c1cccc(-c2ccn(CC3CCNC3)n2)c1 (stereo unspecified), the INHIBITION is reported as 72.6%.
Work on CN1C(=O)[C@@H]2CC[C@H]1CN(Cc1cccc(OCc3ccccn3)c1)C2 yielded an INHIBITION of 47.5%.
CNS(=O)(=O)CC(=O)N(Cc1c(F)cccc1Cl)C1CC1 was tested, and the INHIBITION was 17.1%.
COc1ccc(-c2cn[nH]c2)cc1CNC1CCCC1 gave an INHIBITION of 9.04%.
O=C(Cc1ccc(F)cc1)N1CCn2cc(Cn3cncn3)nc2C1 showed an INHIBITION of -13.2%.
For CCCC1(C(=O)O)CCCN(C(=O)c2cc(Cl)ccc2F)C1 (stereo unspecified), the INHIBITION was 36.5%.
Cc1ccc2cccc(C(=O)NCCOCC3CC3)c2n1 was tested, and the INHIBITION was -58.5%.
N#CCC1CC(c2ccc(F)cc2)=NO1 (stereo unspecified) showed an INHIBITION of 12.6%.
For CN1CCN2CCN(Cc3cc(=O)n4c5c(cccc35)CCC4)CC2C1 (stereo unspecified), the INHIBITION was 13%.
In the case of c1ccc(-c2ccc(C3CNCCO3)nc2)cc1 (stereo unspecified), the INHIBITION is reported as 84%.
Cc1cc(CN2CC[C@H]3C[C@H](C(=O)N(C)C)O[C@@H]3C2)no1 gave an INHIBITION of 23.9%.
Cc1nc(-c2ccc(F)cc2)cc(C2CCNCC2)n1 was tested, and the INHIBITION was 54.5%.
Cc1nc(C)c(C(=O)Nc2ccc(-c3nnc(N(C)C)o3)cc2)o1 was tested, and the INHIBITION was 6.02%.
Work on O=C1COC2(CCN(Cc3ccoc3)CC2)CN1c1ccsc1 yielded an INHIBITION of 52.9%.
Compound COc1ccc(CNC(=O)N2CCN(CC(O)C3CC3)CC2)cc1 (stereo unspecified) has an INHIBITION of 35%.
In the case of CN(C)Cc1nn(C)c2c1CCN(C(=O)c1cnccn1)C2, the INHIBITION is reported as -43.1%.
Compound O=C(C1CC1)N1CCCCCC1C1CCN(c2ncccn2)CC1 (stereo unspecified) has an INHIBITION of 22.3%.
COC(=O)NCc1cc2n(n1)CCCN(C(C)=O)C2 gave an INHIBITION of 9.3%.
Work on CC(=O)c1nn(-c2cccc(Cl)c2)c(C)c1C(C)=O yielded an INHIBITION of 12.3%.
NC(=O)Cn1cc(NC(=O)N2CCSCC2)cn1 was tested, and the INHIBITION was -15%.
O=C(NCc1cc[nH]n1)NCC(c1ccccc1)N1CCOCC1 (stereo unspecified) gave an INHIBITION of 15.8%.
With Cc1nc(CNC(=O)N(Cc2ccccc2)CC(C)(C)O)oc1C the INHIBITION was 28.6%.
CCC[C@H]1CN(S(=O)(=O)c2cc(C)ccc2F)C[C@@H]1N gave an INHIBITION of 44.2%.
In the case of CCCc1cnc(C)nc1N1CCC(Cn2cc(C(C)O)nn2)CC1 (stereo unspecified), the INHIBITION is reported as 17.5%.
Work on N#Cc1cccc(NC(=O)N(CC(F)F)C2CC2)c1 yielded an INHIBITION of 24.3%.
Work on COCc1n[nH]c2c1CN(C(=O)c1ccncc1)C2 yielded an INHIBITION of 21.6%.
CCOc1ncccc1CNS(=O)(=O)N1CCOCC1 gave an INHIBITION of -8.28%.
For CC1(C2CCN(CC(N)=O)CC2)CN(Cc2ccccc2)C(=O)O1 (stereo unspecified), the INHIBITION was 1.5%.
Cc1occc(=O)c1OCc1noc(C(=O)NCC2CC2)n1 gave an INHIBITION of 33.5%.
Work on Nc1nc(C2CCN(C(=O)c3cscn3)CC2)cs1 yielded an INHIBITION of 34.7%.
O=C(O)c1nnn(-c2ccc(C(F)(F)F)cc2)c1-c1ccncc1 gave an INHIBITION of 18.4%.
CN(Cc1ccco1)C[C@H]1OC[C@@H]2CCN(Cc3cccnc3)C[C@@H]21 showed an INHIBITION of 41.4%.
O=C(NCc1ncc[nH]1)c1c(F)cccc1I was tested, and the INHIBITION was 25.5%.
For c1ccn(Cc2nnc3n2CCCN(Cc2ccoc2)C3)c1, the INHIBITION was -13.1%.
With Cn1cccc1C(=O)N1CCC2(CCCN2Cc2ccccc2)CC1 the INHIBITION was 45.3%.
In the case of c1csc(-c2noc(C3CN(Cc4ccc5c(c4)CCO5)C3)n2)c1, the INHIBITION is reported as 52.5%.
With O[C@@H]1CC(CNCc2ccc(Cl)cc2)(COc2cccnc2)C[C@@H]1O (stereo partly specified) the INHIBITION was -26.2%.
Cc1cc(C)c2cc(CNCCCN3CCOCC3)c(=O)[nH]c2c1 gave an INHIBITION of 3.91%.
In the case of CC(Cc1cn(CCc2nc(N)cc(O)n2)nn1)c1ccccc1 (stereo unspecified), the INHIBITION is reported as 24.9%.
CCNC(=O)Cc1n[nH]c(-c2cncc(Br)c2)n1 gave an INHIBITION of 39.3%.
For CCc1nc(C2CCCN2C(=O)c2cc(C3CC3)[nH]n2)no1 (stereo unspecified), the INHIBITION was 9.32%.
CCOCCN1CCN(CC(=O)N2CCC2)CC1CC (stereo unspecified) showed an INHIBITION of -20.2%.
Work on CC(CNCc1ccc(Cl)cc1)Oc1ccccn1 (stereo unspecified) yielded an INHIBITION of 11.4%.
